Experimental findings from the supplement of paper PMC8975748 are described below.

Counter-ions that a name gives are not always drawn.

The test system of this assay is Saccharomyces cerevisiae BY4741 SeMeCo community. In words: z-score of subpopulation abundance vs DMSO median, subpopulation auxotrophic for HM; higher = larger share of this subpopulation than in DMSO controls. To be noted: 10 µM; 24 h; SM minimal medium; subpopulation (auxotrophy): HM. The method, then:
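Fluorescent four-plasmid SeMeCo (self-establishing metabolically cooperating S. cerevisiae BY4741 community; plasmids pH-mRuby2, pL-mWasabi, pU-eCFP, pM-TagRFP657) was grown 24 h in minimal SM medium with each Selleck FDA-approved drug at 10 µM in 384-well plates. Cells were fixed and imaged by high-content confocal microscopy. For each auxotrophic subpopulation (and the prototroph), a z-score gives the deviation from the DMSO vehicle-control population median.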
For the compound `Clc1ccc2c(N3CCN(CCCN4CCN(c5ccnc6cc(Cl)ccc56)CC4)CC3)ccnc2c1` [Piperaquine phosphate], the “z-score of subpopulation abundance” value is 1.16.

In the case of `CC(C)(O/N=C(\C(=O)N[C@@H]1C(=O)N2C(C(=O)[O-])=C(C[n+]3ccccc3)CS[C@H]12)c1csc(N)n1)C(=O)O` [Ceftazidime], the “z-score of subpopulation abundance” value was -0.26.

As to `C[C@]12CC[C@@H]3c4ccc(O)cc4CC[C@H]3[C@@H]1CC[C@@H]2O` [Estradiol], the “z-score of subpopulation abundance” value is -0.39.

With `CC(C)[N+]1(C)[C@@H]2CC[C@H]1C[C@@H](OC(=O)C(CO)c1ccccc1)C2` (stereo not given in full) [Ipratropium Bromide], the “z-score of subpopulation abundance” value was -0.34.

Turning to `c1ccc(-c2ccc(C(c3ccccc3)n3ccnc3)cc2)cc1` (stereo not given) [Bifonazole], the “z-score of subpopulation abundance” value is -0.61.

On to `CCN(CC)CCNC(=O)c1cc(Cl)c(N)cc1OC` [Metoclopramide], for which the “z-score of subpopulation abundance” value was 0.05.

Consider `CCCCC(F)(F)[C@@]1(O)CC[C@H]2[C@@H](CC(=O)[C@@H]2CCCCCCC(=O)O)O1` [Lubiprostone], for which the “z-score of subpopulation abundance” value is -0.8.

`CCCCOc1ccc(C(=O)CCN2CCCCC2)cc1` [Dyclonine HCl]: the “z-score of subpopulation abundance” value is -0.09.

With `COc1ccccc1OCC(O)CN1CCN(CC(=O)Nc2c(C)cccc2C)CC1` (stereo not given) [Ranolazine 2HCl], the “z-score of subpopulation abundance” value was -0.18.

On to `CCCCCC(=O)O[C@]1(C(C)=O)CC[C@H]2[C@@H]3CCC4=CC(=O)CC[C@]4(C)[C@H]3CC[C@@]21C` [Hydroxyprogesterone caproate], for which the “z-score of subpopulation abundance” value came out at 1.31.

Take `O=C1CC2(CCCC2)CC(=O)N1CCCCN1CCN(c2ncccn2)CC1` [Buspirone HCl]: the “z-score of subpopulation abundance” value was -0.83.

Turning to `O=c1[nH]c(=O)n([C@H]2C[C@H](O)[C@@H](CO)O2)cc1/C=C/Br` [Brivudine], the “z-score of subpopulation abundance” value is -0.22.

With `CCCc1nn(C)c2c(=O)[nH]c(-c3cc(S(=O)(=O)N4CCN(C)CC4)ccc3OCC)nc12` [Sildenafil], the “z-score of subpopulation abundance” value was -0.93.

Take `Oc1ccc(C2CNCCc3c2cc(O)c(O)c3Cl)cc1` (stereo not given) [Fenoldopam mesylate]: the “z-score of subpopulation abundance” value is 1.58.

In the case of `CCCN[C@H]1CCc2nc(N)sc2C1` [Pramipexole 2HCl Monohydrate], the “z-score of subpopulation abundance” value was -0.39.

For `COc1ccccc1N1CCN(CCCNc2cc(=O)n(C)c(=O)n2C)CC1` [Urapidil HCl], the “z-score of subpopulation abundance” value is -0.81.

With `COc1ccc(C(Cl)=C(c2ccc(OC)cc2)c2ccc(OC)cc2)cc1` [Chlorotrianisene], the “z-score of subpopulation abundance” value was 1.06.

On to `C=C1CCC2C(C)(CO)C(O)CCC2(C)C1CC=C1C=COC1=O` (stereo not given) [Dehydroandrographolide], for which the “z-score of subpopulation abundance” value was determined as 0.87.

On to `Cc1[nH]cnc1CN1CCc2c(c3ccccc3n2C)C1=O` [Alosetron Hydrochloride], for which the “z-score of subpopulation abundance” value was 0.69.

In the case of `CCN1CCCC1CNC(=O)c1cc(S(N)(=O)=O)ccc1OC` (stereo not given) [Sulpiride], the “z-score of subpopulation abundance” value is -0.46.

As to `CC(C)c1c(C(=O)Nc2ccccc2)c(-c2ccccc2)c(-c2ccc(F)cc2)n1CC[C@@H](O)C[C@@H](O)CC(=O)O` [Atorvastatin Calcium], the “z-score of subpopulation abundance” value came out at 9.85.

For `N=C(N)NC(=O)c1nc(Cl)c(N)nc1N` [Amiloride HCl dihydrate], the “z-score of subpopulation abundance” value was 1.29.

Turning to `CC1(C)S[C@@H]2[C@H](NC(=O)Cc3ccccc3)C(=O)N2[C@H]1C(=O)O` [Penicillin G Sodium], the “z-score of subpopulation abundance” value is -1.14.

For `COC(=O)C1=C(C)NC(C)=C(C(=O)OC2CCCN(Cc3ccccc3)C2)C1c1cccc([N+](=O)[O-])c1` (stereo not given) [Benidipine HCl], the “z-score of subpopulation abundance” value worked out at 0.86.

Regarding `c1ccc2[nH]c(-c3cscn3)nc2c1` [Thiabendazole], the “z-score of subpopulation abundance” value is -0.37.

Turning to `CC[C@H](C)C(=O)O[C@H]1C[C@@H](C)C=C2C=C[C@H](C)[C@H](CC[C@@H]3C[C@@H](O)CC(=O)O3)[C@H]21` [Lovastatin], the “z-score of subpopulation abundance” value was 0.4.

For the compound `CC(C)c1nc(N(C)S(C)(=O)=O)nc(-c2ccc(F)cc2)c1/C=C/[C@@H](O)C[C@@H](O)CC(=O)O` [Rosuvastatin Calcium], the “z-score of subpopulation abundance” value was found to be 3.45.

`C[C@H](Nc1ncnc2nc[nH]c12)c1cc2cccc(Cl)c2c(=O)n1-c1ccccc1` [Duvelisib (IPI-145, INK1197)]: the “z-score of subpopulation abundance” value is -0.47.

Regarding `NC12CC3CC(CC(C3)C1)C2` [Amantadine], the “z-score of subpopulation abundance” value was -0.03.

Turning to `OC(CCCN1CCCCC1)(c1ccccc1)c1ccccc1` [Diphenidol HCl], the “z-score of subpopulation abundance” value came out at 0.03.

Consider `CONC(=O)Nc1ccc(-c2sc3c(c2CN(C)C)c(=O)n(-c2ccc(OC)nn2)c(=O)n3Cc2c(F)cccc2F)cc1` [Relugolix], for which the “z-score of subpopulation abundance” value was -0.86.

Consider `C[C@@H]1[C@H](O)[C@@H](C)/C=C/C=C/C=C/C=C/C=C/C=C/C=C/[C@H](O[C@@H]2O[C@H](C)[C@@H](O)[C@H](N)[C@@H]2O)C[C@@H]2O[C@](O)(C[C@@H](O)C[C@@H](O)[C@H](O)CC[C@@H](O)C[C@@H](O)CC(=O)O[C@H]1C)C[C@H](O)[C@H]2C(=O)O` [Amphotericin B], for which the “z-score of subpopulation abundance” value worked out at 0.42.

With `CO[C@@]1(NC(=O)C(C(=O)O)c2ccc(O)cc2)C(=O)N2C(C(=O)O)=C(CSc3nnnn3C)CO[C@@H]21` (stereo not given in full) [Latamoxef sodium], the “z-score of subpopulation abundance” value is -0.22.

On to `CCN(CC)CCOC(=O)c1ccc(N)cc1` [Procaine], for which the “z-score of subpopulation abundance” value was -0.99.

Take `COc1cc(O)c(C(=O)Nc2nc(C(=O)NCCN(C(C)C)C(C)C)cs2)cc1OC` [Acotiamide hydrochloride]: the “z-score of subpopulation abundance” value was found to be 0.26.

For `COc1cccc(CCc2ccccc2OCC(CN(C)C)OC(=O)CCC(=O)O)c1` (stereo not given) [Sarpogrelate hydrochloride], the “z-score of subpopulation abundance” value is -0.54.

As to `O=C1NCC2(CCN(CCc3ccccc3)CC2)O1` [Fenspiride HCl], the “z-score of subpopulation abundance” value was -0.15.

As for `Cc1c(C(N)=O)cc([N+](=O)[O-])cc1[N+](=O)[O-]` [Dinitolmide], the “z-score of subpopulation abundance” value was -0.5.

Consider `COc1ccnc(C[S+]([O-])c2nc3cc(OC(F)F)ccc3[nH]2)c1OC` (stereo not given) [Pantoprazole sodium], for which the “z-score of subpopulation abundance” value amounted to 0.29.

For the compound `CCN1CCN(c2cc3c(cc2F)c(=O)c(C(=O)O)cn3C2CC2)CC1` [Enrofloxacin], the “z-score of subpopulation abundance” value is -0.25.
